For 12 molecules, growth results are on record in PubChem BioAssay (NCI).

Test systems include RPMI-8226 leukemia; OVCAR-8 ovarian; OVCAR-5 ovarian; OVCAR-4 ovarian; SK-OV-3 ovarian; IGROV1 ovarian; OVCAR-3 ovarian; HS 578T breast; NCI/ADR-RES ovarian.
Test in all cases: NCI-60 one-dose screen, 48 h (100 = growth as untreated, 0 = no growth, -100 = all killed)
Settings in all cases: 10 µM unless noted

Compounds without any hit were thinned out: in the full panel of roughly 83,000, 20% have a hit.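 Compound tested at a single concentration for 48 hours in 96-well plates; a percent growth value below 10 was scored as active.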 A number with no mark means an inactive call. Active and inactive are the calls of the source.

In the case of `O=C(Cc1nc2cc(Cl)c(Cl)cc2nc1CC(=O)c1cccnc1)c1cccnc1`, the growth in the experiment with RPMI-8226 leukemia was 45.1%; in the experiment on OVCAR-8 ovarian, 77.6%; in the experiment on OVCAR-5 ovarian, 103%; with OVCAR-4 ovarian it was 83.9%; with SK-OV-3 ovarian it was 94.7%; in the experiment on IGROV1 ovarian, 73.6%. Also, the growth is 78.5% with OVCAR-3 ovarian, 76% with HS 578T breast and 76.4% in the experiment with NCI/ADR-RES ovarian.

Take `O=C(/C=C/c1ccccc1)c1ccccc1O`: the growth with RPMI-8226 leukemia was 26.6%; with OVCAR-8 ovarian, 87.7%; with OVCAR-5 ovarian, 91.1%; in the experiment on OVCAR-4 ovarian it was 87.6%; in the experiment with SK-OV-3 ovarian it was 107%; in the experiment with IGROV1 ovarian, 76.5%. The growth in the experiment on OVCAR-3 ovarian was 89%; in the experiment on HS 578T breast, 94.7%; in the experiment on NCI/ADR-RES ovarian, 93.8%.

Take `N=C1C=C(N)C(=O)c2ccccc21`: the growth in the experiment with RPMI-8226 leukemia is 5.15% (active); with OVCAR-8 ovarian it was -20.1% (active); in the experiment on OVCAR-5 ovarian, -85.8% (active); with OVCAR-4 ovarian, -99.6% (active); in the experiment on SK-OV-3 ovarian, -87% (active); in the experiment on IGROV1 ovarian, -37.6% (active). For the same molecule, the growth was -87.6% (active) with OVCAR-3 ovarian and -76.4% (active) with NCI/ADR-RES ovarian.

`Nc1nc2ncc(CNc3ccc(C(=O)NC(CCC(=O)NC(CCC(=O)NC(CCC(=O)NC(CCC(=O)NC(CCC(=O)O)C(=O)O)C(=O)O)C(=O)O)C(=O)O)C(=O)O)cc3)nc2c(=O)[nH]1` (configuration not stated): the growth in the experiment with RPMI-8226 leukemia was 112%; in the experiment with OVCAR-8 ovarian, 101%; in the experiment with OVCAR-5 ovarian, 110%; in the experiment with OVCAR-4 ovarian, 111%; with SK-OV-3 ovarian, 101%; in the experiment on IGROV1 ovarian, 103%. The growth with OVCAR-3 ovarian is 118%; in the experiment on HS 578T breast it was 90.1%; with NCI/ADR-RES ovarian, 119%.

Consider `O=C1C=CC(=O)N1C1CCCCCCCCCCC1`, for which the growth is 31.1% with RPMI-8226 leukemia; 86% in the experiment with OVCAR-8 ovarian; 99.8% in the experiment with OVCAR-5 ovarian; 89.5% in the experiment on OVCAR-4 ovarian; 90.6% with SK-OV-3 ovarian; 80.3% in the experiment on IGROV1 ovarian. Besides, the growth in the experiment on OVCAR-3 ovarian was 53%; in the experiment on HS 578T breast, 108%; in the experiment with NCI/ADR-RES ovarian, 102%.

Consider `CCN1/C(=C/C(C)=C/c2sc3ccc4ccccc4c3[n+]2CC)Sc2ccc3ccccc3c21`, for which the growth was -58.1% (active) in the experiment with RPMI-8226 leukemia; -68.7% (active) with OVCAR-8 ovarian; -91.7% (active) with OVCAR-5 ovarian; -76.9% (active) with OVCAR-4 ovarian; -99% (active) in the experiment with SK-OV-3 ovarian; -88.4% (active) in the experiment on IGROV1 ovarian. Further, the growth is -94.5% (active) in the experiment on OVCAR-3 ovarian, -66.8% (active) in the experiment on HS 578T breast and -19.3% (active) in the experiment with NCI/ADR-RES ovarian.

As to `Cc1nc([N+](=O)[O-])c(Sc2nncc(-c3ccccc3)n2)n1C`, the growth was 62.5% in the experiment on RPMI-8226 leukemia; 89.4% in the experiment with OVCAR-8 ovarian; 79.7% with OVCAR-5 ovarian; 83.7% in the experiment with OVCAR-4 ovarian; 109% in the experiment with SK-OV-3 ovarian; 89.7% in the experiment on IGROV1 ovarian. Further, the growth in the experiment with OVCAR-3 ovarian was 78.5%; in the experiment with HS 578T breast, 99.1%; in the experiment on NCI/ADR-RES ovarian it was 81.3%.

Take `c1ccc2sc(SSN3CC4CCC(CC4)C3)nc2c1`: the growth with RPMI-8226 leukemia was 111%; in the experiment with OVCAR-8 ovarian it was 106%; in the experiment on OVCAR-5 ovarian it was 112%; in the experiment with OVCAR-4 ovarian it was 102%; in the experiment on SK-OV-3 ovarian, 108%; in the experiment on IGROV1 ovarian, 14.6%. The growth with OVCAR-3 ovarian is 150%; with HS 578T breast, 92.7%; with NCI/ADR-RES ovarian, 108%.

In the case of `CC(CSc1n[nH]c(=S)s1)c1ccccc1` (configuration not stated), the growth is 103% in the experiment on RPMI-8226 leukemia; 109% with OVCAR-8 ovarian; 127% in the experiment on OVCAR-5 ovarian; 94.1% in the experiment on OVCAR-4 ovarian; 102% in the experiment on SK-OV-3 ovarian; 110% with IGROV1 ovarian. Moreover, the growth was 117% in the experiment with OVCAR-3 ovarian, 108% in the experiment with HS 578T breast and 114% in the experiment on NCI/ADR-RES ovarian.

Consider `C/C(=N\NC(=S)N1CC2CCC(CC2)C1)c1ccccn1`, for which the growth in the experiment on RPMI-8226 leukemia was -6.26% (active); with OVCAR-8 ovarian, 18.2%; with OVCAR-5 ovarian, 24.5%; in the experiment on OVCAR-4 ovarian it was -41.2% (active); with SK-OV-3 ovarian, 18.9%; in the experiment on IGROV1 ovarian, 5.07% (active). Also, the results for the growth in the experiment on OVCAR-3 ovarian, in the experiment with HS 578T breast and in the experiment on NCI/ADR-RES ovarian were -17.7% (active), 16.3% and 12.6%, respectively.

For the molecule `CC1(C)CCCC2=C1C(=O)N(SC(Cl)(Cl)Cl)C2=O`, the growth in the experiment on RPMI-8226 leukemia is 91.9%; in the experiment with OVCAR-8 ovarian, 102%; in the experiment with OVCAR-5 ovarian it was 103%; in the experiment with OVCAR-4 ovarian, 98.2%; in the experiment on SK-OV-3 ovarian it was 93.7%; in the experiment with IGROV1 ovarian it was 103%. The growth is 104% in the experiment on OVCAR-3 ovarian, 102% in the experiment on HS 578T breast and 105% in the experiment with NCI/ADR-RES ovarian.

For `Oc1ccc2c(c1)CCc1ccccc1-2`, the growth in the experiment with RPMI-8226 leukemia is 105%; in the experiment on OVCAR-8 ovarian it was 106%; with OVCAR-5 ovarian, 92.4%; in the experiment with OVCAR-4 ovarian, 90.9%; with SK-OV-3 ovarian it was 105%; in the experiment on IGROV1 ovarian, 116%. In addition, the growth is 112% in the experiment with OVCAR-3 ovarian, 96.8% with HS 578T breast and 114% with NCI/ADR-RES ovarian.
